# Data published in PubChem BioAssay AID1423 (NMMLSC, 2008).
# Hit rate of the full screen: of about 220,000 compounds, about 750 (0.34%) were called active. Cut-off read from the data, not from the text of the source: active = response below about 60% or above about 140%; inactive = in between. The sample as a whole holds a higher share of actives than the screen did.
# Molecular target: Guanine nucleotide-binding protein G(o) subunit alpha (Homo sapiens) (UniProt P09471)
# Assay: RGS8-Galphao binding modulators, primary screen, biochemical, multiplexed bead flow cytometry (AID 1423);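 note: Galphao activated as the GDP aluminium fluoride complex binding bead-coupled RGS8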
# Conditions: at 10 µM, actives lie on both sides
# Chain of Guanine nucleotide-binding protein G(o) subunit alpha (Homo sapiens) (P09471 whole entry, looked up): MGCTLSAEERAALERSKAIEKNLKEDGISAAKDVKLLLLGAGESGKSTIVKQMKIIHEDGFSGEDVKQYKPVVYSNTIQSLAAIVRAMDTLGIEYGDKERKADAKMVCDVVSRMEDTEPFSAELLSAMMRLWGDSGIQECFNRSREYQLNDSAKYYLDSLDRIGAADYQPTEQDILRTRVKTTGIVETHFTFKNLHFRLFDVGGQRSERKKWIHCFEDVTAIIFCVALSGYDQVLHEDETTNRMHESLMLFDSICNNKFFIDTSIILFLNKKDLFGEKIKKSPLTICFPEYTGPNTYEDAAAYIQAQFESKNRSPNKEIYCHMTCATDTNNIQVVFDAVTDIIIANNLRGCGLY
row,SMILES,response (percent of control binding)
1,O=C(NC1CCCCC1)C1CCCN(S(=O)(=O)c2ccc(Br)s2)C1 (stereo not drawn),96.9% (inactive)
2,CCC(=O)N1CCC(C(N)=O)(N2CCCCC2)CC1,163% [activator] (active)
3,CCN(CC)CCOc1ccc2c(c1)C(=NNC(=O)c1ccccn1)c1cc(OCCN(CC)CC)ccc1-2,154% [activator] (active)
4,Nc1ccc(C(=O)OCC(=O)NC2CCCc3ccccc32)cc1[N+](=O)[O-] (stereo not drawn),101% (inactive)
5,NS(=O)(=O)c1ccc(CCNC(=O)CCCn2c(SCC(=O)N3CCCC3)nc3ccsc3c2=O)cc1,103% (inactive)
6,Clc1ccc(Nc2ncnc3c2nnn3Cc2ccccc2)cc1,99.3% (inactive)
7,S=C1NC(c2ccccc2)=NCN1c1ccc(Br)cc1,106% (inactive)
8,CN(C)S(=O)(=O)c1cccc(NC(=O)COC(=O)/C=C/c2cccs2)c1,102% (inactive)
9,CCc1cc(C(=O)c2ccc(OC)cc2)c(NC(=O)CN2CCN(C)CC2)s1,107% (inactive)
10,CN(C)S(=O)(=O)c1cccc(-c2nn(-c3ccccc3)cc2/C=C2\SC(=S)N(CC(=O)O)C2=O)c1,99.8% (inactive)
11,COc1ccc(-c2nc3cnccn3c2NC(C)(C)CC(C)(C)C)cc1O,98.8% (inactive)
12,Cc1cccc(C)c1OCC(O)CN1CCCCC1 (stereo not drawn),99.3% (inactive)
13,COC(=O)c1c(NC(=O)CN2CCN(S(=O)(=O)c3ccccc3[N+](=O)[O-])CC2)sc2c1CCC(C)C2 (stereo not drawn),104% (inactive)
14,O=C(CN1CCCCC1)N1c2ccccc2Sc2ccc(C(F)(F)F)cc21,22.7% (active)
15,COc1cccc(C(=O)NCCSc2ccc(Br)cc2)c1,20.7% (active)
16,COc1cc(CCC(=O)OCC(=O)Nc2cccc(S(N)(=O)=O)c2)cc(OC)c1OC,95.2% (inactive)
17,N/C(=N\S(=O)(=O)c1ccc(Cl)cc1)N1CCOCC1,98.4% (inactive)
18,CCOc1cc(NC(=O)c2ccccn2)c(OCC)cc1NC(=O)c1ccc(OC)cc1,103% (inactive)
19,CONC(=O)c1cc(OCC(F)(F)F)ccc1OCC(F)(F)F,103% (inactive)
20,O=C(N/N=C/c1cccc([N+](=O)[O-])c1)c1ccncc1,99.5% (inactive)
21,CC(=O)n1cc([C@@H]2C=C(C(=O)N3CCN(Cc4ccc5c(c4)OCO5)CC3)O[C@H](OCc3ccc(CO)cc3)C2)c2ccccc21,102% (inactive)
22,N#Cc1nc(COc2ccc(-c3ccccc3)cc2)oc1NCc1cccnc1,167% [activator] (active)
23,CC(C)(C)C(=O)NNC(=O)c1ccc(Oc2cc(Cl)cc(Cl)c2)o1,104% (inactive)
24,C=CCOC(=O)C1=C(C)N=C2SCCC(=O)N2C1/C=C/c1ccccc1OC (stereo not drawn),92.4% (inactive)
25,CCc1nn(-c2cc(Oc3cccc4ccccc34)nc(-c3ccccc3)n2)c(N)c1C#N,105% (inactive)
26,O=C(CSc1ccccc1)Nc1ccc(C(=O)Nc2cccc(O)c2)cc1,109% (inactive)
27,CC(=O)c1ccc(N=C2SCCCN2C(=O)C2CCCCC2)cc1,95.4% (inactive)
28,Nc1nnn(CC(=O)N/N=C/c2ccccc2)n1,99.3% (inactive)
